DRD3 antagonist = blocks the human D3 dopamine receptor; P35462; D3R cells, DiscoveRx beta-arrestin luminescence, antagonist mode; hits give low values; max response, negative = inhibition, %; 2.5% of 360,000 active; in the data active = max response below about -50%; inconclusive = no clear call, values can overlap the other calls; also: % is scaled to controls: 0 for no effect and ±100 for the full control effect
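Cells plated overnight at 1500 cells/well, then exposed to library compounds with dopamine controls for 90 minutes at 37 degrees C. DiscoveRx reagent added for 30–60 minutes at room temperature; luminescence read, quantitative HTS format.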
GLP-1R agonist = GLP-1 receptor (human) agonism | HEK293 GLP-1R CRE-luciferase, luminescence, 4-6 h; cells express a hypersensitive GLP-1R form | Potency, µM (doses to about 45.6 µM), inactives show at the highest dose activation, usual class: activators | 0.007% of 380,000 active; also: potency is read from the fitted curve at half-maximal effect; % of control where 0% means no effect
Target sequence (P43220 whole entry, looked up): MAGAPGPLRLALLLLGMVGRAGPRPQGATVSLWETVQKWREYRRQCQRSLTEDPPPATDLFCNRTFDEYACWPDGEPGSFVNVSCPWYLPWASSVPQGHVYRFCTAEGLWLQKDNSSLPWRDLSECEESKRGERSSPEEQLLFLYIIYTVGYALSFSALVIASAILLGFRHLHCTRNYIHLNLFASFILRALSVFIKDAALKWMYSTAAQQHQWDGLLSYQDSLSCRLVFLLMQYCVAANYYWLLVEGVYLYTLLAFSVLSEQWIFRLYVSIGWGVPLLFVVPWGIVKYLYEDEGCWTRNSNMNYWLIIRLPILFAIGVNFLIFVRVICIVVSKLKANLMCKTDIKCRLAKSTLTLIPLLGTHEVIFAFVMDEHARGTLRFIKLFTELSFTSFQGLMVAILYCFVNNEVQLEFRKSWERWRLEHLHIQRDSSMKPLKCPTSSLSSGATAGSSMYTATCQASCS
GLP1R inv ag = inverse agonists of human GLP-1 receptor; P43220; HEK293 GLP-1R CRE-luciferase, luminescence, 24 h; GLP-1R form is constitutively active; Potency, µM (doses to about 38.3 µM), for the others: at the highest dose activity change, negative = inhibition, usual class: inhibitors; 1.6% of 410,000 active; AID 624417; also: potency is read from the fitted curve at half-maximal effect; % is scaled to controls: 0 for no effect and ±100 for the full control effect; nearly all actives have a fitted effect of over 55% in size
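HEK293 cells stably co-expressing a cAMP-responsive luciferase reporter and constitutively active GLP-1R were seeded, incubated 12 h, then exposed to compounds for 24 h at 37 C. Luminescence was read 12 min after detection reagent; inverse agonists lower signal.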
D3 ag = activates the human D3 dopamine receptor | P35462 | D3R DiscoveRx beta-arrestin cells, luminescence, 90 min | max activation, % | 0.58% of 410,000 active; in the data active = max activation above about 30%; also: 0% is about no effect
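Cells at 1500/well, incubated overnight, then treated with pinned compounds (dopamine as control) for 90 min at 37 degrees C. DiscoveRx reagent added for 30 - 60 minutes at room temperature; luminescence read.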
Active calls of the source: *; ? = inconclusive; nt = no result shown. In the library only some 4.3% were active in any assay of this set; here they are far more common. Unless noted, calls follow the shape of the dose curve; as a rule, active = well fitted curve in the direction sought with a large enough effect; inconclusive = small, poorly fitted or top-dose-only effect, or another doubt; inactive = no such curve, though single readings can be large; an effect the other way counts as inactive or inconclusive.

SMILES | DRD3 antagonist | GLP-1R agonist | GLP1R inv ag | D3 ag
COC(=O)c1scc(-c2ccc(C)cc2)c1S(=O)(=O)N1CCN(c2ccc(OC)cc2)CC1 | nt | nt | ? | -2
Cc1cccc(CNC(=O)c2ccc(NC(=O)N3CC(C)Sc4ccccc43)cc2)c1 (centres undefined) | nt | nt | ? | 3
OC(c1ccc(Cl)cc1Cl)C(Cc1cccnc1)n1cncn1 (centres undefined) | -75* | -4% | 1% | 1
C[C@H](CO)N1C[C@H](C)[C@@H](CN(C)Cc2ccc(Oc3ccccc3)cc2)Oc2c(NC(=O)C3CC3)cccc2C1=O | 42 | -4% | ? | 35*
CCN(CC)c1ccc(NC2=C(Cl)C(=O)c3ccccc3C2=O)cc1 | -82* | -1% | 44% | -28
O=C1/C(=C/c2cccc(Br)c2)SC(=S)N1CCC(=O)N(CCO)c1ccccc1 | 4 | -1% | 11µM* | 5
C#CCOCCOCCOCCNc1nc(N2CCN(C(=O)CCCCCCCCCCNC(=O)[C@H](CCCCN)n3cc(C[C@@H](C)CC)nn3)CC2)nc(N2CCN(C(=O)CCCCCCCCCCNC(=O)[C@H](CCCN=C(N)N)n3cc(C[C@@H](C)CC)nn3)CC2)n1 | -76* | -16% | ? | -13
COc1ccc(C2NCCc3sccc32)cc1 (centres undefined) | 11 | 6% | ? | 73*
Cc1ccc(OCCn2cc(C(=S)N3CCCC3)c3ccccc32)cc1C | -54* | -3% | ? | 1
CC1=CN(S(=O)(=O)c2ccc(C)cc2)C[C@@H]2[C@H]3CC[C@H](C3)[C@H]12 | -65* | 3% | ? | -54
Cc1ccc(-n2c(C)cc(/C=N/NC(=O)CN(c3ccc(C)cc3C)S(C)(=O)=O)c2C)cc1 | -27 | -16% | 10µM* | -6
O=C(CSc1nnc(Cc2cccs2)n1C1CCCCC1)N1CCCc2ccccc21 | -17 | 1% | 3.5µM* | -9
Cc1ccc(C)c(NC(=O)CSc2nc3nccnc3c(=O)n2CCc2c[nH]c3ccccc23)c1 | nt | nt | ? | 4
C=C(C)c1cccc(C(C)(C)NC(=O)NC2CCN(Cc3ccccc3)CC2)c1 | -77* | -1% | ? | -15
O=C(NC(c1ccc(Cl)cc1)c1cc(Cl)c2cccnc2c1O)c1cccnc1 (centres undefined) | -100* | -10% | -15% | 2
CCOC(=O)c1ccccc1NC(=O)Cn1nnc2sc3c(c2c1=O)CCCC3 | nt | nt | 12% | -1
CCCn1cc(S(=O)(=O)c2cc(C)ccc2C)c(=O)c2cc(F)c(N3CCOCC3)cc21 | nt | nt | -7% | -12
COc1ccc(N2CCN(C(=O)NC34CC5CC(CC(C5)C3)C4)CC2)cc1 | 1 | -3% | 7.9µM* | 1
C=C(C)COc1ccc(-c2nc(N)nc(C(F)(F)F)c2-c2ccc(OC)cc2)c(O)c1 | -3 | 7% | ? | 0
COc1ccc(-c2nn(C)c3sc(C(=O)NCCN(C)C)cc23)cc1OC | 2 | 12% | -5% | -2
CS(=O)(=O)c1cccc(-c2nnc(NC(=O)c3ccc4c(c3)OCCO4)o2)c1 | nt | nt | -4% | -8
CCCOc1ccccc1C(=O)N1CCCCC1CCN1CCCCC1 (centres undefined) | nt | nt | 4% | 49*
CC(C)Oc1ccc(CNC(=O)c2ccc3c(c2)N(C)CCS3)cc1 | -74* | 12% | ? | -9
COc1ccc(C2c3cc(OC)c(OC)cc3CC(=O)N2c2ccc(C)c(F)c2)cc1 (centres undefined) | nt | nt | ? | -2
Nc1nc(CN2CCCCCC2)nc(Nc2ccccc2)n1 | ? | -6% | -28% | 1
SMILES | DRD3 antagonist | GLP-1R agonist | GLP1R inv ag | D3 ag
c1cc(OCCCN2CCCCC2)ccc1CN1CCCCC1 | -17 | 4% | -55% | -6
Cc1cccnc1C(NC(=O)C1CCN(Cc2ccc(Oc3ccccc3)cc2)CC1)c1ccc(F)cc1 (centres undefined) | -67* | -1% | ? | -14
O=C(/C=C/c1cccs1)NC(=S)NNC(=O)Cc1cccs1 | -80* | -9% | -14% | 4
Cc1cc(C(=O)COC(=O)c2cccnc2Cl)c(C)n1C | 4 | -6% | 7.1µM* | 3
COc1cc(NC(=O)c2nnn(CC(=O)Nc3ccccc3)c2N)cc(OC)c1 | nt | nt | 4% | 3
O=[N+]([O-])c1ccc(NN=Cc2cccc3ccccc23)cc1 | -17 | 5% | 1% | -8
CC(C)N(CC(N)=O)C(=O)c1sc2cc(F)ccc2c1Cl | -12 | 0% | 2% | 0
Cc1cc(NC(=O)CSc2nnc(COc3ccccc3)n2Cc2ccco2)no1 | 6 | -8% | 1% | 12
Cc1ccc(OC(C)C(=O)Nc2ccc(C)c(S(=O)(=O)Nc3ccc(C)cc3C)c2)cc1 (centres undefined) | ? | -4% | 4µM* | 3
O=C(NCCN1CCN(c2ccccc2)CC1)c1ccc(NC(=O)C2CCCO2)cc1 (centres undefined) | -15 | 6% | -6% | 70*
CC(C)(CN1CCN(c2ccccc2)CC1)NS(=O)(=O)c1ccccc1 | ? | 21% | ? | -30
COCCNC(=O)C1CCN(Cc2cc3ccccc3n2Cc2ccc(C)cc2)CC1 | nt | nt | 10µM* | -3
O=C(NCC(c1ccco1)N1CCN(c2ccccc2)CC1)C(=O)NC1CC1 (centres undefined) | -6 | 2% | 11% | 4
COc1ccc(OC)c(/C=C/C(=O)Nc2ccc(C(=O)OCCC(C)C)cc2)c1 | nt | nt | ? | 2
COc1ccc(OC)c(CNC(=O)c2ccc(Sc3ccc(Cl)cc3)c(NC(C)=O)c2)c1 | nt | nt | -30% | 7
O=S(=O)(CC(CN1CCCCC1)N1CCCCC1)c1ccc2ccccc2c1 (centres undefined) | -85* | 0% | ? | -26
CCCC(=O)Nc1cc(C)c(O)c(-c2nc3ncccc3o2)c1 | nt | 0% | 0% | 1
CSc1ccc(CNc2nnnn2C)cc1 | -3 | 5% | 13% | 46*
COc1ccc(CC2(CO)CCN(CC3=Cc4cc(Cl)ccc4OC3)CC2)cc1 | -75* | 16% | 2.8µM* | -13
COc1ccc(OCC(=O)Nc2ccc(N3CCN(C(=O)c4ccccc4)CC3)c(Cl)c2)cc1 | 12 | 0% | 10µM* | 9
COc1ccc(N(C(=O)c2ccccc2C)S(=O)(=O)c2ccc3c(c2)n(C)c(=O)n3C)cc1 | nt | nt | 4% | 5
O=C(c1cnc2sccn2c1=O)N1CCc2ccccc2C1 | -96* | 4% | -6% | -19
CCC(=O)OC1C(N(C)C)CC(C)O[C@H]1O[C@H]1[C@H](C)[C@@H](O[C@H]2CC(OC)[C@@H](O)C(C)O2)[C@H](C)C(=O)O[C@@H](CC)[C@](C)(O)[C@@H](O)[C@H](C)C(=O)[C@@H](C)C[C@]1(C)O (some centres undefined) | nt | 8% | nt | nt
CCN(CC)CCOC(=O)c1ccc(Cl)cc1 | -83* | -6% | 0% | -9
CCN1C(C(=O)c2ccccc2)=C(OC(=O)COc2ccccc2)c2ccccc2S1(=O)=O | nt | nt | ? | -12
CC1CCN(CCOc2ccc(C(=O)c3ccccc3)cc2)CC1 | -29 | -5% | ? | -17
O=C(NC(=S)N1CCN(c2nc(-c3ccccc3)cs2)CC1)c1cccnc1 | -18 | -35% | 8.9µM* | -7
COC(=O)c1nnn(-c2cccc(C)c2)c1N | nt | -5% | 14% | 0
Cc1ccc(C(C)(C)C)c(OCCN2CCCC2)c1 | 2 | -14% | 0% | -7
